# ATG4B inh: ATG4B (human) cysteine protease inhibition | AID 504462 | ATG4B cleavage of LC3-PLA2, NBD-HPC fluorescence, 1 h | inhibition, % at 8.33 µM | 0.51% of 340,000 active | Q9Y4P1; in the data active means inhibition above about 40%
# Target sequence (Q9Y4P1 whole entry, looked up): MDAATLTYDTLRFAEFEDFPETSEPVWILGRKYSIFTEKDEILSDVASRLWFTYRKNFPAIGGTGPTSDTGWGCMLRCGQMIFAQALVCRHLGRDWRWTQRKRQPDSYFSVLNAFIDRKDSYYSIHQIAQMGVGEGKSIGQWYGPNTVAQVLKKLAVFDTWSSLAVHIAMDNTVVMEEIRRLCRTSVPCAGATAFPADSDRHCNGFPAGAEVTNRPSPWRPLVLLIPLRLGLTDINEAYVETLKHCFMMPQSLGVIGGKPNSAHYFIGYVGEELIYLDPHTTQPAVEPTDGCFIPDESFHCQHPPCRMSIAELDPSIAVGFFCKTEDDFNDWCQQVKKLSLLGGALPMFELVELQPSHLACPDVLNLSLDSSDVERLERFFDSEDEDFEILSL
# H9c2 protect: myocardial damage modulation in H9c2 cells. H9c2 cardiomyocytes, H2O2 injury protection, ATPLite, 2 h. protection from H2O2 cell death, % at 20 µM. 0.63% of 360,000 active. AID 588492;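 active means compounds giving at least 50% protection of heart cells from peroxide-induced death in the single-dose screen, raw or plate-pattern-corrected value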;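 further: 0% = DMSO wells with peroxide and 100% = DMSO wells without peroxide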
# PP1 inh: blocks human PP1-alpha phosphatase, a PP5 counter-screen. P62136. purified PP1alpha, OMFP fluorescence. inhibition, % at 6.7 µM. 0.9% of 320,000 active;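 active means inhibition above the mean inhibition of all tested compounds plus 3 SD, computed separately for each screening campaign, cut at about 15% in these data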
# PP5 inh: blocks human protein phosphatase 5 activity | inhibition, % at 6.7 µM | 0.18% of 320,000 active | AID 1987 | purified PP5c, OMFP substrate fluorescence;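 active means inhibition above the campaign's mean inhibition across all tested compounds plus 3 SD, cut at about 9.5% in these data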;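 further: 0% = DMSO only and 100% = 100 µM cantharidin control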
# * = called active by the depositor; . = not tested or not shown. A selection: hits, their analogues and other compounds. The true share with any hit is near 1.9%.
SMILES,ATG4B inh,H9c2 protect,PP1 inh,PP5 inh
C=CCn1c(CNc2ccc(C)cc2)nnc1SCC(=O)N/N=C/c1ccc(O)cc1O,-9.1,68.1*,4.8,0.8
O=C(O)c1ccccc1NS(=O)(=O)c1cccc(-n2sc3ccccc3c2=O)c1,12.3,64.0*,5.7,-1.0
COc1ccc(CCNC(=O)c2cc(C(=O)c3cc(C)ccc3O)cn(CCc3ccc(OC)cc3)c2=O)cc1,-4.3,65.1*,9.0,-7.0
CN(Cc1nc(-c2cccnc2)no1)S(=O)(=O)c1ccccc1,2.2,2.9,0.3,-0.3
Cc1ccc(NC(=O)c2cc(-c3cccs3)nc3ccccc23)nc1,6.5,64.1*,3.6,1.5
CSc1nc2ccc(Nc3nc(N4CCOCC4)nc(N4CCOCC4)n3)cc2s1,-10.2,69.5*,-1.1,0.9
CC(=O)c1cccc(NC(=O)C(Sc2ncnc3ccccc23)c2ccccc2)c1 (centres undefined),-19.4,10.6,1.8,1.9
O=C1/C(=C\c2ccco2)SC(=S)N1c1ccc(O)cc1,1.5,0.4,-0.2,5.2
COc1cc(/C=N/NC(=O)c2cccnc2)ccc1OS(=O)(=O)c1ccc(F)cc1,-7.5,84.8*,13.4,2.4
CC1=CC(=O)C(C(C)C)=C/C1=C(\c1cc(C(C)C)c(OP(=O)(O)O)cc1C)c1ccccc1C(=O)O,11.1,-2.0,15.2*,5.7
O=C(N/N=C/c1ccc(-c2ccc(Br)cc2)o1)c1ccc2c(c1)OCO2,-10.8,-1.0,15.6*,4.7
O=C(N/N=C/c1ccccn1)c1cc(-c2ccc(Cl)s2)[nH]n1,-14.6,59.2*,7.8,0.0
Cc1cccc(C)c1NC(=O)COC(=O)c1cc(-c2cccnc2)nc2ccccc12,9.4,11.4,0.4,3.1
CC1CCN(C(=O)CN2C(=O)NC(C)(c3ccc4ccccc4c3)C2=O)CC1 (centres undefined),-3.2,-7.6,.,.
O=C(O)c1ccccc1NC(c1ccccc1)c1ccc2cccnc2c1O (centres undefined),35.5,58.9*,.,.
Cc1csc(NC(=O)c2cc(C)on2)n1,-6.0,-8.2,-3.4,-2.5
O=C(Nc1ccccc1C(=O)Nc1ccccc1C(=O)NCc1ccco1)c1ccco1,-24.8,52.5*,0.5,1.3
COc1cc(C(=O)NCCC(c2ccccc2)c2ccccc2)cc(OC)c1OC,-8.9,-4.3,5.1,2.9
Cc1cc(C)nc(SCc2ccc(C(=O)N/N=C/c3ccncc3)cc2)n1,-5.3,-4.5,-2.9,0.1
C#CCOCCOCCOCCNc1nc(N2CCN(C(=O)CCCCCCCCCCNC(=O)[C@H](CCCN=C(N)N)n3cc(C[C@@H](C)CC)nn3)CC2)nc(N2CCN(C(=O)CCCCCCCCCCNC(=O)[C@@H]([C@H](C)CC)n3cc(CCCCCN)nn3)CC2)n1,.,.,71.3*,7.2
COc1ccc(N(C(=O)c2cccc([N+](=O)[O-])c2)S(=O)(=O)c2cccs2)cc1,-4.0,50.8*,-0.7,2.6
Cn1c(=O)c2c(nc(Br)n2Cc2ccccc2Cl)n(C)c1=O,-2.1,-4.5,10.0,0.5
COC(=O)C1=C(C)N=C2SCCC(=O)N2C1c1ccc(C(=O)OC)cc1 (centres undefined),1.3,3.0,-1.0,-0.7
Cc1ccnc(Nc2ccc(CCO)cc2)n1,.,2.3,.,.
N#Cc1nc(-c2ccc(F)cc2)oc1N1CCC(C(N)=O)CC1,-4.0,6.7,-2.5,0.4
SMILES,ATG4B inh,H9c2 protect,PP1 inh,PP5 inh
O=C(CSc1nc2ccc(Nc3nc(N4CCOCC4)nc(N4CCOCC4)n3)cc2s1)Nc1ccccc1Cl,12.5,9.9,.,.
COc1cc(NC(=O)CCl)ccc(=O)c1,.,-9.0,.,.
COc1ccc([N+](=O)[O-])cc1NC(=O)CCS(=O)(=O)c1ccc(Br)cc1,-4.9,-1.3,17.1*,5.5
COc1ccc(-c2csc(NC(=O)c3ccc(OCC(=O)N4CCOCC4)c(OC)c3)n2)cc1OC,-31.0,80.7*,-2.4,2.0
CC1CC(=O)Nc2ccccc2N1 (centres undefined),-2.0,0.8,.,.
NC(=O)c1cc2ccccc2o/c1=N\NC(=O)c1ccc(F)cc1,6.1,64.3*,0.6,-1.3
CNC(=S)NNC(=O)c1sccc1OCc1ccc(Cl)cc1Cl,1.2,0.3,-3.6,1.0
CC(C)C(=O)N1CCN(c2ccc(NC(=O)COc3ccccc3[N+](=O)[O-])cc2)CC1,0.1,72.0*,-5.4,1.7
CCOC(=O)N1CCN(CC(=O)Nc2cccc(Br)c2)CC1,-3.8,0.8,1.2,0.2
O=C(Nc1nc(-c2ccc(S(=O)(=O)N3CCCC3)cc2)cs1)C1COc2ccccc2O1 (centres undefined),-2.9,66.0*,4.8,2.8
CC1Cc2ccccc2C(=O)N1 (centres undefined),-3.0,96.6*,-5.3,1.0
C#CCOCCOCCOCCNc1nc(N2CCOCC2)nc(N2CCN(C(=O)[C@H]([C@@H](C)CC)n3cc(CCCN=C(N)N)nn3)CC2)n1,-4.0,0.7,2.0,3.4
CSCc1nnc(NC(=O)c2ccc(S(=O)(=O)N(C)C)cc2)o1,1.4,10.8,5.8,1.4
COc1ccc(C(Nc2cc(C)ccn2)c2ccc3ccc(C)nc3c2O)cc1 (centres undefined),3.0,62.0*,13.0,0.4
C#CCOCCOCCOCCNc1nc(N2CCN(C(=O)CCCCCCCCCCNC(=O)[C@H](CCCCN)n3cc(C)nn3)CC2)nc(N2CCN(C(=O)CCCCCCCCCCNC(=O)[C@@H]([C@H](C)O)n3cc(C)nn3)CC2)n1,-15.1,10.7,6.7,0.6
O=C1C=C(c2ccccc2)C(c2ccccc2)C1O (centres undefined),0.2,3.5,.,.
N#Cc1c(-c2cccs2)cc(-c2cccnc2)nc1N,-8.6,72.6*,6.4,0.7
Cc1c(NC(=O)c2cc(-c3cccs3)nc3ccccc23)c(=O)n(-c2ccccc2)n1C,-4.3,17.9,0.6,1.9
O=c1oc2c(O)c(O)cc3c(=O)oc4c(O)c(O)cc1c4c23,15.7,-10.0,27.5*,-0.3
Cc1ccc(N=Nc2ccc(O)c(/C=N\NC(=O)c3ccc(N)cc3)c2)cc1C,-1.6,55.5*,-1.6,-2.6
COCCn1c(=O)c2ccccc2c2ccccc2c1=O,-0.3,2.7,-3.0,2.9
COCCn1nnnc1C(C(C)C)N(Cc1cccnc1)Cc1cc2cc(OC)ccc2[nH]c1=O (centres undefined),-7.2,61.3*,-6.7,3.4
CCN1C(=O)/C(=C\c2nc3ccccc3c(=O)n2-c2ccccc2)c2ccccc21,-2.2,16.5,1.0,0.5
O=C(/C=C/c1ccc(NC(=O)c2ccccc2-c2ccccc2C(=O)O)cc1)c1ccccc1,17.5,-1.8,17.2*,0.5
O=c1oc2ccccc2c2oc3cc(O)c(O)cc3c12,-14.5,49.5,-0.5,3.9
Cc1cc(O)c(C)c(O)c1/C=N/NC(=O)c1cccnc1,-0.9,51.3*,-1.0,0.3
O=C(CNC(=O)c1cccc(F)c1)N/N=C/c1cc(Br)ccc1OC(=O)/C=C/c1ccco1,-7.5,56.6*,.,.

# High-throughput results from PubChem BioAssay.
